In assay [1] the test system is E18 rat cortical neuron-glia co-culture. The assay is described as follows: fiber score / MBP score (myelination specific beyond OL differentiation) (ratio); higher = more myelination-specific MBP alignment. The settings on record: treatment time: 8 days (DIV5-DIV13). In outline:
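Fiber score divided by MBP score is the read-out; fiber score is continuous MBP fiber length per Olig2+ nucleus, and MBP score is thresholded MBP area × intensity per Olig2+ nucleus. Primary E18 rat cortical co-cultures were dissociated with papain and seeded at 20,000 cells/well on poly-d-lysine/laminin 96-well plates. Library compounds at 1 or 5 µM were given in myelination medium from DIV5 to DIV13, after which cells were fixed in 4 % paraformaldehyde, immunostained for MBP and Olig2 with DAPI, and imaged in four 10X fields per well in duplicate wells.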

Assay [2] shares this test system. Nature of the assay: myelination (MBP fiber length per Olig2+ nucleus), % of 1 µM DAPT response (DMSO = 0) (% of DAPT); higher = more myelination, active = 50 or more. The settings on record: treatment time: 8 days (DIV5-DIV13). In outline: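 Four 10X fields in each of duplicate wells were analysed after cultures were fixed in 4 % paraformaldehyde and immunostained for MBP and Olig2, with DAPI as the nuclear counterstain. The cultures were papain-dissociated primary E18 rat cortical co-cultures at 20,000 cells/well on poly-d-lysine/laminin 96-well plates, dosed with library compounds at 1 or 5 µM in myelination medium from DIV5 to DIV13. The myelination readout was continuous straight MBP fiber length per Olig2+ nucleus, with 0.1 % DMSO set to 0 and a 1 µM positive control set to 100.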

± gives the standard deviation of the averaged measurements.

As to `COc1ccc(Cl)cc1C(=O)NCCc1ccc(S(=O)(=O)NC(=O)NC2CCCCC2)cc1` [Glyburide], the results for the “fiber score / MBP score” value in assay [1] (1 µM) and in assay [1] (5 µM) were 1.07 and 0.835, respectively. In addition, the myelination is 1.49 (inactive) in assay [2] (1 µM) and -10.7 (inactive) in assay [2] (5 µM).

As for `CCCc1c(OCCCCc2nnn[nH]2)ccc(C(C)=O)c1O`, the “fiber score / MBP score” value in assay [1] (1 µM) is 0.683; in assay [1] (5 µM) it was 1. Further, the myelination in assay [2] (1 µM) was -11.5 (inactive); in assay [2] (5 µM), 1.2 (inactive).

With `CCN(CC)CCOC(=O)c1ccc(N)cc1` [Procaine], the “fiber score / MBP score” value is 1.09 in assay [1] (1 µM) and 1.47 in assay [1] (5 µM). Moreover, the myelination in assay [2] (1 µM) is 6.68 (inactive); in assay [2] (5 µM), 23.1 (inactive).

As to `O=C1NC(=O)C(c2ccccc2)(c2ccccc2)N1` [Phenytoin], the “fiber score / MBP score” value in assay [1] (1 µM) was determined as 0.39; in assay [1] (5 µM), 0.762. The myelination in assay [2] (1 µM) was -17.5 (inactive); in assay [2] (5 µM) it was -20.9 (inactive).

For `COc1ccc(C2CNC(=O)C2)cc1OC1CCCC1` (configuration not stated) [Rolipram], the “fiber score / MBP score” value in assay [1] (1 µM) was determined as 0.626; in assay [1] (5 µM) it was 0.618. For the same molecule, the myelination in assay [2] (1 µM) was -51.4 (inactive); in assay [2] (5 µM), -53.6 (inactive).

As for `NC(=O)N1c2ccccc2C=Cc2ccccc21` [Carbamazepine], the “fiber score / MBP score” value in assay [1] (1 µM) was 0.735; in assay [1] (5 µM), 0.902. In addition, the myelination in assay [2] (1 µM) is 2.28 (inactive); in assay [2] (5 µM), 2.05 (inactive).

Take `Nc1ncnc2c1ncn2[C@@H]1O[C@H](CO)[C@@H](O)[C@@H]1O` [Vidarabine]: the results for the “fiber score / MBP score” value in assay [1] (1 µM) and in assay [1] (5 µM) were 0.8 and 1.2, respectively. Also, the myelination in assay [2] (1 µM) was -13.9 (inactive); in assay [2] (5 µM), 24.3 (inactive).

In the case of `O=C1CC2(CCCC2)CC(=O)N1CCNCC1COc2ccccc2O1` (configuration not stated) [Binospirone], the “fiber score / MBP score” value in assay [1] (1 µM) was 0.768; in assay [1] (5 µM), 0.49. The myelination in assay [2] (1 µM) was -14.3 (inactive); in assay [2] (5 µM) it was -17.9 (inactive).

`Cc1ccc(Cl)c(Nc2ccccc2C(=O)O)c1Cl` [Meclofenamic acid]: the “fiber score / MBP score” value in assay [1] (1 µM) worked out at 0.788; in assay [1] (5 µM), 0.864. For the same molecule, the values for the myelination in assay [2] (1 µM) and in assay [2] (5 µM) were -26 (inactive) and -2.96 (inactive), respectively.

For the molecule `c1ccc2[nH]c(-c3cscn3)nc2c1` [Thiabendazole], the figures for the “fiber score / MBP score” value in assay [1] (1 µM) and in assay [1] (5 µM) were 1.05 and 0.885, respectively. Moreover, the myelination is 0.461 (inactive) in assay [2] (1 µM) and -0.348 (inactive) in assay [2] (5 µM).

Take `CN(C)CCC=C1c2ccccc2COc2ccccc21` [Doxepin]: the “fiber score / MBP score” value is 0.859 ± 0.061 in assay [1] (1 µM) and 0.732 ± 0.042 in assay [1] (5 µM). Also, the myelination in assay [2] (1 µM) is -6.24 (inactive); in assay [2] (5 µM), -4.42 (inactive).

As for `CCC(C)n1ncn(-c2ccc(N3CCN(c4ccc(OCC5COC(Cn6cncn6)(c6ccc(Cl)cc6Cl)O5)cc4)CC3)cc2)c1=O` (configuration not stated) [Itraconazole], the “fiber score / MBP score” value in assay [1] (1 µM) turned out to be 1.21; in assay [1] (5 µM), 0.918. Besides, the figures for the myelination in assay [2] (1 µM) and in assay [2] (5 µM) were 8.72 (inactive) and -72.2 (inactive), respectively.

As to `CN1CCN(C2=Nc3ccccc3Oc3ccc(Cl)cc32)CC1` [Loxapine], the “fiber score / MBP score” value was determined as 0.561 in assay [1] (1 µM) and 0.903 in assay [1] (5 µM). Further, the myelination in assay [2] (1 µM) is -14.9 (inactive); in assay [2] (5 µM), 4.82 (inactive).

As to `CN(Cc1cnc2nc(N)nc(N)c2n1)c1ccc(C(=O)N[C@@H](CCC(=O)O)C(=O)O)cc1` [Methotrexate], the “fiber score / MBP score” value in assay [1] (1 µM) was determined as 1.06; in assay [1] (5 µM), 1.53. The values for the myelination in assay [2] (1 µM) and in assay [2] (5 µM) were -20.4 (inactive) and 195 (active), respectively.

As for `CC(=O)OCC(=O)NCCCOc1cccc(CN2CCCCC2)c1` [Roxatidine acetate], the “fiber score / MBP score” value is 0.727 in assay [1] (1 µM) and 0.706 in assay [1] (5 µM). The myelination in assay [2] (1 µM) is -10.7 (inactive); in assay [2] (5 µM) it was -14.2 (inactive).

`CN(C)CCc1c[nH]c2ccc(Cn3cncn3)cc12` [Rizatriptan]: the results for the “fiber score / MBP score” value in assay [1] (1 µM) and in assay [1] (5 µM) were 0.516 and 0.414, respectively. Further, the myelination in assay [2] (1 µM) is -15 (inactive); in assay [2] (5 µM) it was -20.4 (inactive).

For the molecule `C[C@H](CS)C(=O)N1CCC[C@H]1C(=O)O` [Captopril], the entries for the “fiber score / MBP score” value in assay [1] (1 µM) and in assay [1] (5 µM) were 0.773 and 0.704, respectively. Moreover, the myelination is -9.04 (inactive) in assay [2] (1 µM) and -9.32 (inactive) in assay [2] (5 µM).

On to `Nc1nc(=O)[nH]cc1F` [Flucytosine], for which the “fiber score / MBP score” value came to 0.88 in assay [1] (1 µM) and 0.855 in assay [1] (5 µM). Further, the values for the myelination in assay [2] (1 µM) and in assay [2] (5 µM) were -9.17 (inactive) and -9.52 (inactive), respectively.

`COc1cc2c(cc1OC)C(=O)C(CC1CCN(Cc3ccccc3)CC1)C2` (configuration not stated) [Donepezil]: the entries for the “fiber score / MBP score” value in assay [1] (1 µM) and in assay [1] (5 µM) were 0.462 and 0.277, respectively. Further, the myelination was -20.8 (inactive) in assay [2] (1 µM) and -26.1 (inactive) in assay [2] (5 µM).

In the case of `CC(C)(S)[C@@H](N)C(=O)O` [Penicillamine], the “fiber score / MBP score” value was 0.988 in assay [1] (1 µM) and 0.926 in assay [1] (5 µM). Also, the myelination in assay [2] (1 µM) is -2.14 (inactive); in assay [2] (5 µM) it was -5.65 (inactive).

As for `N=C(N)N` [Guanidine], the “fiber score / MBP score” value in assay [1] (1 µM) was 0.765; in assay [1] (5 µM), 0.71. Further, the myelination in assay [2] (1 µM) is -7.42 (inactive); in assay [2] (5 µM), -8.57 (inactive).

Take `NS(=O)(=O)c1cc2c(cc1Cl)N=CNS2(=O)=O` [Chlorothiazide]: the figures for the “fiber score / MBP score” value in assay [1] (1 µM) and in assay [1] (5 µM) were 1.05 and 0.841, respectively. The myelination in assay [2] (1 µM) was 3.67 (inactive); in assay [2] (5 µM), 6.93 (inactive).

With `CCN(CC)CC1CCCCN1CC(=O)N1c2ccccc2C(=O)Nc2cccnc21` (configuration not stated) [Otenzepad], the entries for the “fiber score / MBP score” value in assay [1] (1 µM) and in assay [1] (5 µM) were 0.774 and 0.692, respectively. For the same molecule, the myelination was -9.61 (inactive) in assay [2] (1 µM) and -15.6 (inactive) in assay [2] (5 µM).

Consider `COC(=O)C1=C(C)NC(C)=C(C(=O)OCCN(C)Cc2ccccc2)C1c1cccc([N+](=O)[O-])c1` (configuration not stated) [Nicardipine], for which the “fiber score / MBP score” value is 0.629 in assay [1] (1 µM) and 0.824 in assay [1] (5 µM). Also, the myelination is -8.17 (inactive) in assay [2] (1 µM) and -21.2 (inactive) in assay [2] (5 µM).

With `Cc1c(C(=O)NN2CCCCC2)nn(-c2ccc(Cl)cc2Cl)c1-c1ccc(I)cc1`, the “fiber score / MBP score” value in assay [1] (1 µM) worked out at 0.94. In addition, the myelination in assay [2] (1 µM) is 17.6 (inactive).

Turning to `CC(=O)O[C@@]12CO[C@@H]1C[C@H](O)[C@@]1(C)C(=O)[C@H](O)C3=C(C)[C@@H](OC(=O)[C@H](O)[C@@H](NC(=O)OC(C)(C)C)c4ccccc4)C[C@@](O)([C@@H](OC(=O)c4ccccc4)[C@H]21)C3(C)C` [Docetaxel], the “fiber score / MBP score” value turned out to be 1.59 in assay [1] (1 µM) and 1.62 in assay [1] (5 µM). The myelination is 263 (active) in assay [2] (1 µM) and 257 (active) in assay [2] (5 µM).

The values above are taken from the supplement of paper PMC4840960.
